# Experimental data as given in PubChem BioAssay (NCATS).
# Results filed as inconclusive are left out. Calls of active or inactive are those of the source. Unless noted, the call rests on the fitted dose curve; in most records, active means well fitted curve in the direction sought with a large enough effect; inconclusive means small, poorly fitted or top-dose-only effect, or another doubt; inactive means no such curve, though single readings can be large; an effect the other way counts as inactive or inconclusive.
# Columns and labels:
# [1] = molecular target: Cytochrome P450 3A4 (Homo sapiens) (UniProt P08684); experiment: qHTS Assay for Inhibitors and Substrates of Cytochrome P450 3A4 (AID 884); further: on the % scale 0 is the no-effect control and ±100 the full control effect; nearly all actives have a fitted effect of over 50% in size
# Outline: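 20 nM human CYP3A4 with 25 uM Luciferin-PPXE (at KM) in 200 mM KPO4, preincubated 10 min with compound; NADPH regeneration started a 60 min RT reaction. Luciferin detected by luminescence, normalized to 57 uM ketoconazole as full inhibition.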
# [2] = Confirmation and Secondary Assay for Modulators of Hemoglobin Beta Chain Splicing at IVS2 654 locus (AID 910);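 further: HeLa cells stably carrying EGFP split by mutant beta-globin IVS2-654 intron; % of control where 0% means no effect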
# Outline: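 Readout: per-well total peak green fluorescence (488 nm ex, 500–520 nm em) from objects 5–250 µm, reflecting correct splicing of an EGFP-654 reporter. Compounds were applied for 2 days at 37 °C to overnight-plated HeLa EGFP-654 cells; controls were DMSO and 500 nM IVS2-654 PNA.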
# [3] = Confirmation and Secondary Assay for Modulators of Hemoglobin Beta Chain Splicing at IVS2 705 locus (AID 930);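 further: HeLa cells stably expressing the EGFP-705 splicing reporter; GFP fluorescence per well restored by corrected splicing of the IVS2-705 intron in EGFP; % of control where 0% means no effect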
# Outline: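 HeLa cells stably carrying EGFP interrupted by mutant beta-globin intron 2 (IVS2-705) treated 2 days at 37C with compound; 500 nM antisense PNA as control. Correct splicing read as total peak GFP intensity per well by laser-scanning cytometry.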
# [4] = qHTS Assay for Lipid Storage Modulators (AID 1519; calls by dose curve; on activity change, negative = inhibition: on the % scale 0 is the no-effect control and ±100 the full control effect); conditions: Drosophila S3 cells, BODIPY lipid droplet/cell ratio, laser cytometry, cells loaded with oleic acid; for activity change, negative = inhibition: at 57.5 µM (top of the series)
# Outline: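 Cells seeded at 5,000 per well were treated with compounds over a concentration series and loaded with oleic acid (400 uM, as added). Lipid droplet fluorescence (488 nm excitation, 500-530 nm channel) was read by laser-scanning cytometry and normalized to 20 uM Triacsin C.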
# [5] = qHTS profiling for inhibitors of Plasmodium falciparum proliferation (AID 504749); further: potency means the concentration at half of the fitted maximal effect; nearly all actives have a fitted effect of over 60% in size; conditions: P. falciparum in erythrocytes, SYBR Green DNA, 72 h
# Outline: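 Infected RBCs, 0.3% parasitemia/2.5% Hct final; cpd 72 h, 37 C, 5% CO2; lysis buffer with saponin/triton/SYBR Green I, o/n RT dark; FI 485/535; norm. to artemisinin (0.29 uM) and DMSO.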
# [6] = molecular target: Ubiquitin carboxyl-terminal hydrolase 1 (Homo sapiens) (UniProt O94782); experiment: Inhibitors of USP1/UAF1: Pilot qHTS (AID 504865);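 further: rhodamine fluorescence freed from ubiquitin-rhodamine substrate followed over time; top concentration of the series differs between compounds; on the % scale 0 is the no-effect control and ±100 the full control effect; nearly all actives have a fitted effect of over 35% in size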
# Outline: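 In 50mM HEPES pH 7.8 containing 0.5mM EDTA, 1mM TCEP, 0.1 mg/ml BSA and 0.01% Tween-20, 1nM USP1/UAF1 is exposed to compound for 15 min, then Ub-Rho (150nM final) is added and fluorescence is read over time.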
# [7] = qHTS assay for small molecule antagonists of peroxisome proliferator-activated receptor delta signaling (AID 588535; active means well fitted inhibition curve with a large enough effect in the signal ratio, with a control signal flat, not every such curve was filed as active; the % refers to the signal ratio;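 on max response: cells co-treated with a PPAR-delta agonist as stimulator during compound exposure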); conditions: HEK293T PPARd-UAS-bla, beta-lactamase FRET ratio, 18 h; 460 nm channel
# Outline: (§1)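 HEK293T PPAR-delta-UAS-bla cells, 4000/well, 2% charcoal/dextran FBS; 5 h 37 C; cpd titration; 18 h 37 C; CCF4 2 h RT; FI 460/530 nm; Hill fit → IC50, efficacy.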
# [8] = molecular target: Peroxisome proliferator-activated receptor delta (Homo sapiens) (UniProt Q03181); experiment: as above
# Outline: as §1
# [9] = molecular target: Peroxisome proliferator-activated receptor gamma (Homo sapiens) (UniProt P37231); experiment: qHTS assay for small molecule agonists of peroxisome proliferator-activated receptor gamma signaling (AID 588536; active means well fitted curve in the direction sought with a large enough effect in the signal ratio, with a control signal flat, not every such curve was filed as active; the % refers to the signal ratio;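 further: 0% = DMSO basal wells and 100% = rosiglitazone at 2 µM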)
# Outline: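 HEK293 UAS-bla reporter line, 1% charcoal/dextran FBS; titration, 16 h, 37 C; CCF4 loading 2 h RT; fluorescence 460/530 nm. Normalized to rosiglitazone 2 uM = 100%, DMSO = 0%.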
# [10] = molecular target: Vitamin D3 receptor (Homo sapiens) (UniProt P11473); experiment: qHTS assay for small molecule antagonists of vitamin D receptor signaling (AID 588541; calls by dose curve;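 further: receptor activated by calcitriol during compound treatment; on the % scale 0 is the no-effect control and ±100 the full control effect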)
# Outline: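 Antagonist-mode beta-lactamase reporter assay: HEK293T VDR-UAS-bla cells were exposed to titrated compound alongside 1-alpha,25-dihydroxyvitamin D3 at 3 nM final for 16 h. Values were normalized to the 50 nM agonist control and DMSO basal, with IC50 and efficacy from Hill equation fits.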
# [11] = molecular target: Retinoic acid receptor RXR-alpha (Homo sapiens) (UniProt P19793); experiment: qHTS assay for small molecule agonists of retinoid X receptor alpha signaling (AID 588544; calls by dose curve;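 further: 0% = DMSO basal wells and 100% = reference agonist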)
# [12] = qHTS assay for small molecule antagonists of retinoid X receptor alpha signaling (AID 588546; active means well fitted inhibition curve with a large enough effect in the signal ratio, with a control signal flat, not every such curve was filed as active; the % refers to the signal ratio;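 further: cells stimulated with 9-cis-retinoic acid as agonist; on the % scale 0 is the no-effect control and ±100 the full control effect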); conditions: HEK293T RXRa-UAS-bla, beta-lactamase ratio, antagonist mode; measured here: W530 green channel, cytotoxicity proxy
# Outline: (§2)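 Beta-lactamase reporter inhibition, read as CCF4 fluorescence ratio (ex 405, em 460/530 nm) after 2 h at RT. HEK293T UAS-bla cells, 2500/well, were stimulated with 9-cis-RA at 500 or 100 nM final alongside test compound for 18 h at 37 C.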
# [13] = molecular target: Retinoic acid receptor RXR-alpha (Homo sapiens) (UniProt P19793); experiment: as above; conditions: HEK293T RXRa-UAS-bla, beta-lactamase ratio, antagonist mode
# Outline: as §2
# [14] = molecular target: Peroxisome proliferator-activated receptor alpha (Homo sapiens) (UniProt Q07869); experiment: qHTS assay for small molecule agonists of the peroxisome proliferator-activated receptor alpha (PPARalpha) signaling pathway (AID 651778); conditions: PathHunter PPARalpha complementation, chemiluminescence, 6 h; stronger effect = higher value; further: % of control where 0% means no effect
# Outline: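 Chemiluminescence from complemented enzyme reported PPARalpha activation in cells after 6 hr of compound treatment at 37 C. The detection reagent was incubated for 60 min at room temperature, and compounds were scored as agonists.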
# [15] = qHTS assay for small molecule agonists of the antioxidant response element (ARE) signaling pathway measured by Nrf2-dependant transcriptional activity (AID 720636; active means well fitted curve in the direction sought with a large enough effect in the repeat runs; an effect the other way counts as inactive or inconclusive; further: % of control where 0% means no effect)
# Outline: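 ARE-luc HepG2 cells carrying an Nrf2-responsive luciferase reporter, in medium with 1% dialyzed FBS, exposed to compound for 16 hr at 37 C, 5% CO2. Luminescence read 30 min after ONE-Glo addition.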
# [16] = qHTS assay for small molecule agonists of the antioxidant response element (ARE) signaling pathway measured by Nrf2-dependant transcriptional activity - cell viability counter screen (AID 720653; active means well fitted curve in the direction sought with a large enough effect in the repeat runs; an effect the other way counts as inactive or inconclusive; further: on the % scale 0 is the no-effect control and ±100 the full control effect); conditions: ARE-bla HepG2 viability, CellTiter-Glo ATP luminescence, 16 h; stronger effect = lower value
# Outline: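 Cytotoxicity counter screen: intracellular ATP quantified by CellTiter-Glo luminescence in the same ARE-bla HepG2 plates, after 16 h compound exposure and a 2 h beta-lactamase substrate step.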
# [17] = qHTS assay for cell viability of HEK293 cells (AID 743288); conditions: ATP luminescence (CellTiter-Glo), 18 h; max response: stronger effect = lower value; further: on the % scale 0 is the no-effect control and ±100 the full control effect; nearly all actives have a fitted effect of over 50% in size
# Outline: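 HEK293 parental, 2,000 cells/well; ≥5 h pre-incubation 37 C; pintool compound addition; 18 h, 37 C; CellTiter-Glo 30 min RT; luminescence read.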
# [18] = qHTS assay for cell viability of the p53RE-bla HCT-116 cell line (AID 743292); further: on the % scale 0 is the no-effect control and ±100 the full control effect; nearly all actives have a fitted effect of over 55% in size
# Outline: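 CellSensor p53RE-bla HCT-116 cells (4,000/well) pre-incubated 5 h at 37 C, then exposed to compounds in DMSO for 16 h at 37 C. Viability read as ATP content by CellTiter-Glo luminescence after 30 min at room temperature.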
# [19] = molecular target: Nuclear receptor subfamily 1 group I member 2 (Rattus norvegicus) (UniProt Q9R1A7); experiment: qHTS assay for small molecule activators of the rat pregnane X receptor (rPXR) signaling pathway (AID 651751; call rule not given here; further: 0% is about no effect); conditions: rPXR reporter cells, luciferase (One-Glo), 24 h
# [20] = measured here: cell count channel max response
# [21] = measured here: lipid channel max response
# Sequence of Cytochrome P450 3A4 (Homo sapiens) (P08684 whole entry, looked up): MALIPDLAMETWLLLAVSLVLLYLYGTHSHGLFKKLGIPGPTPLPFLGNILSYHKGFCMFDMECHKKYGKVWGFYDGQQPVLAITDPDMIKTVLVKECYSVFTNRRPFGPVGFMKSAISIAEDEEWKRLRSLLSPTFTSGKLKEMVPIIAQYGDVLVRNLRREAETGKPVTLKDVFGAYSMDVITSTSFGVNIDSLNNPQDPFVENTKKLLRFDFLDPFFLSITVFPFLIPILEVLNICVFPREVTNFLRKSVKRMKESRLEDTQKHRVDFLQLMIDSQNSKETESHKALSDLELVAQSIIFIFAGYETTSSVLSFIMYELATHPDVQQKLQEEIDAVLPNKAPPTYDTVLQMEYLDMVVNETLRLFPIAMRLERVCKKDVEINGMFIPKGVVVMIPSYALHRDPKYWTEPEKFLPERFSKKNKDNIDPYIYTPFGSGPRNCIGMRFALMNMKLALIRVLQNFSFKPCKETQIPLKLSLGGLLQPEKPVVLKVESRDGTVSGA
# Sequence of Ubiquitin carboxyl-terminal hydrolase 1 (Homo sapiens) (O94782 whole entry, looked up): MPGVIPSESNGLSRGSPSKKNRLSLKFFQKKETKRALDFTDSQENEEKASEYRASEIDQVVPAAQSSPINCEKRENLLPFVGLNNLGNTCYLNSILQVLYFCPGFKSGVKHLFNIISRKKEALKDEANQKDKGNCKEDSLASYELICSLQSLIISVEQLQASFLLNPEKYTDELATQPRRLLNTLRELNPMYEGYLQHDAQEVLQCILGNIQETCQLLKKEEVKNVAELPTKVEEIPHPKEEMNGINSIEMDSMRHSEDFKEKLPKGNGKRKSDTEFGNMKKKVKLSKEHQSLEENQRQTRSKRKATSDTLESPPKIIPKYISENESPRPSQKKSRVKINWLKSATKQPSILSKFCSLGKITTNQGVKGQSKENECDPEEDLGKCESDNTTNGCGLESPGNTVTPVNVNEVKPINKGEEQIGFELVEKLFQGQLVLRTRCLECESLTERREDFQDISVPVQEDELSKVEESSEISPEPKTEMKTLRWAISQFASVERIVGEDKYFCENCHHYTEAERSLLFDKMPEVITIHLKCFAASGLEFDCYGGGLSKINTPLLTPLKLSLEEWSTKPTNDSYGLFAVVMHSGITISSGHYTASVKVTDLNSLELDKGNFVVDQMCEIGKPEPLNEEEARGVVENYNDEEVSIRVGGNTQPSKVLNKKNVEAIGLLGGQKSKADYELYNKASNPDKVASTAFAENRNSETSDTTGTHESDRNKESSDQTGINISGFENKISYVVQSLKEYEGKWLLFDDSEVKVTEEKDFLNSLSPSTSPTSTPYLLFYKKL
# Sequence of Retinoic acid receptor RXR-alpha (Homo sapiens) (P19793 whole entry, looked up): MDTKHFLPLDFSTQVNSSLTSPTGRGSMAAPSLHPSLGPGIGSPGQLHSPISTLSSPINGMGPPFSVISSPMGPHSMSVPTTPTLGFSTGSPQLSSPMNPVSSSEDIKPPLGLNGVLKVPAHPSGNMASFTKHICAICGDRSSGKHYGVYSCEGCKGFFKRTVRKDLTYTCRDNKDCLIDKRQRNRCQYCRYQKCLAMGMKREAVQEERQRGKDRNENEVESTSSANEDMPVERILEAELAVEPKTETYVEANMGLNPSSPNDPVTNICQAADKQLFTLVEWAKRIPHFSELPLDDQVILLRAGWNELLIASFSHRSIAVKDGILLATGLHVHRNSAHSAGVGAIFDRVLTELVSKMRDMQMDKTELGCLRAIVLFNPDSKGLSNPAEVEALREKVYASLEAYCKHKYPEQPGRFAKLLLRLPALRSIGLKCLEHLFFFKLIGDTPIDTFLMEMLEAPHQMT
# Sequence of Peroxisome proliferator-activated receptor gamma (Homo sapiens) (P37231 whole entry, looked up): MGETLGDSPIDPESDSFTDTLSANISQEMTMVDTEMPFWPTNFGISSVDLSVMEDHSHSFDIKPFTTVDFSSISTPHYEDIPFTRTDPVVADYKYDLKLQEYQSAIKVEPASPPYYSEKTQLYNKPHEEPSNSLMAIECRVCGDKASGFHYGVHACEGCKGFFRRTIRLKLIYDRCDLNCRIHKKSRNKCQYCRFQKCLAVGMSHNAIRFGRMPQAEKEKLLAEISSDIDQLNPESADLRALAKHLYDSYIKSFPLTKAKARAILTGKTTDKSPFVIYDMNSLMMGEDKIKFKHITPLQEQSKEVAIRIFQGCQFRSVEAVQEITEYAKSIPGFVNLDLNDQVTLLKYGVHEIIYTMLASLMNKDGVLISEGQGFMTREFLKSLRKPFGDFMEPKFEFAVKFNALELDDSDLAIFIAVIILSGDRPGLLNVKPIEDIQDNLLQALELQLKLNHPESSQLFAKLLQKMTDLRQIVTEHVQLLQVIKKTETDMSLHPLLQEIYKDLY
# Sequence of Peroxisome proliferator-activated receptor alpha (Homo sapiens) (Q07869 whole entry, looked up): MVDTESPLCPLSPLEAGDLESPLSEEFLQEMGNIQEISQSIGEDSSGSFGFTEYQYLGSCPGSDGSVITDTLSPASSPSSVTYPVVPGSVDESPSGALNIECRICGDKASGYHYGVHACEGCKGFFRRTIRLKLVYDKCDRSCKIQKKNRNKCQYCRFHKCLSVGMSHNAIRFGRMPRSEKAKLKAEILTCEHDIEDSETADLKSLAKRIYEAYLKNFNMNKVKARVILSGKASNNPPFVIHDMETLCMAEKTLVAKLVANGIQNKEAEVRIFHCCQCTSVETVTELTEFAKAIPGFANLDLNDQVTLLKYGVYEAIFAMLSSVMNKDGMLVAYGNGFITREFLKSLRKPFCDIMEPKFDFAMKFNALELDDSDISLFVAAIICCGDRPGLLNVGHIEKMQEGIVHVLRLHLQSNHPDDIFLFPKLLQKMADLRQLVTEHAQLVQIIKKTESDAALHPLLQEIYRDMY
# Sequence of Vitamin D3 receptor (Homo sapiens) (P11473 whole entry, looked up): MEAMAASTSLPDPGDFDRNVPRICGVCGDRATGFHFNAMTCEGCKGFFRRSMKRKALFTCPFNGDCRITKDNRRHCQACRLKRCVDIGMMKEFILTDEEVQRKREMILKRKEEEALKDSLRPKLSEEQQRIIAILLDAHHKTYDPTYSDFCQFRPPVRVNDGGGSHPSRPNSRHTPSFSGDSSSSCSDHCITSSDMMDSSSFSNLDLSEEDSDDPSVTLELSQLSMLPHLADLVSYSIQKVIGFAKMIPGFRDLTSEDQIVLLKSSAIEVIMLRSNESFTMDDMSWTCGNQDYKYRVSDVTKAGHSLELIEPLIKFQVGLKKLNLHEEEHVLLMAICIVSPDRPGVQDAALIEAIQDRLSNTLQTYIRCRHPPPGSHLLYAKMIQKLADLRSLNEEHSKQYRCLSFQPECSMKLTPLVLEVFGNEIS
# Sequence of Nuclear receptor subfamily 1 group I member 2 (Rattus norvegicus) (Q9R1A7 whole entry, looked up): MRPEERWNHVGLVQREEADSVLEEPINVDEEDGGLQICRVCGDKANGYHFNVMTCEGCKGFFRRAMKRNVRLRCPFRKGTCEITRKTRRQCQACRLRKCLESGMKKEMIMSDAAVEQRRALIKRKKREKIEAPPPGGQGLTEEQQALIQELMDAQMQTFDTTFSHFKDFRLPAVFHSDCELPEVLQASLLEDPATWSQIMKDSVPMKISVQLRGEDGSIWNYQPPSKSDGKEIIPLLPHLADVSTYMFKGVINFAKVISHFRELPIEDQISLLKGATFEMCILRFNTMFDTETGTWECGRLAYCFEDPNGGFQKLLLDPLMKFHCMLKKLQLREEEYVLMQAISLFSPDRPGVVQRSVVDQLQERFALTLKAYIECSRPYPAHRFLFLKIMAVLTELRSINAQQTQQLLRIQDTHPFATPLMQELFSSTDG
# Sequence of Peroxisome proliferator-activated receptor delta (Homo sapiens) (Q03181 whole entry, looked up): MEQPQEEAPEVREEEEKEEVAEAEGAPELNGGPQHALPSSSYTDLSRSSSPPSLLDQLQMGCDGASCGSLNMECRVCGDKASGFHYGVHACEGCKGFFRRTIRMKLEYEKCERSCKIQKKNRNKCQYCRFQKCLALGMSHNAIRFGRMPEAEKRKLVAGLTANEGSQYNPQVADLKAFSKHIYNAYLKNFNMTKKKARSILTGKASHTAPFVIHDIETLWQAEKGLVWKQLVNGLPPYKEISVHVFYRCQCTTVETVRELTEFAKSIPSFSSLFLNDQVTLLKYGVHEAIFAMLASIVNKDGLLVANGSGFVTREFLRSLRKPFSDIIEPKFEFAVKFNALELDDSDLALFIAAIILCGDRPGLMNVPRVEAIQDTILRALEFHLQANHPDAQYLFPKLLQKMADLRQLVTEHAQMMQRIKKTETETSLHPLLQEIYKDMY
structure (smiles),measurement,setting,value
CCC(C)C1O[C@]2(C=CC1C)CC1CC(C/C=C(\C)[C@H](OC3CC(OC)C(O[C@H]4CC(OC)[C@@H](O)C(C)O4)C(C)O3)[C@@H](C)/C=C/C=C3\COC4C(O)C(C)=C[C@H](C(=O)O1)[C@@]34O)O2 (some centres undefined),Potency,[1],inactive
same,Potency,[2],inactive
same,Potency,[3],inactive
same,"activity change, negative = inhibition",[4],-5.38% (inactive)
same,max response,[4]; [20],-1.86%
same,max response,[4]; [21],-6.99%
same,Potency,[5]; parasite line A,4.47 µM (active)
same,Potency,[5]; parasite line B,8.91 µM (active)
CC1OC(O[C@@H]2C(O)CC(O[C@@H]3C(O)C[C@@H](OC4CC[C@]5(C)[C@H](CC[C@H]6[C@@H]5CC[C@]5(C)C(C7=CC(=O)OC7)C(O)C[C@@]65O)C4)OC3C)OC2C)CC(O)C1O (some centres undefined),Potency,[1],inactive
same,"activity change, negative = inhibition",[4],10.1% (inactive)
same,max response,[4]; [20],12.5%
same,max response,[4]; [21],20.2%
same,Potency,[6],inactive
CNC(=O)Oc1ccc2c(c1)[C@@]1(C)CCN(C)C1N2C (some centres undefined),"activity change, negative = inhibition",[4],4.58% (inactive)
same,max response,[4]; [20],3.75%
same,max response,[4]; [21],14.3%
same,Potency,[6],inactive
C[C@]1(C(=O)O)CCC[C@]2(C)c3cc(O)ccc3CC[C@@H]12,Potency,[1],inactive
same,"activity change, negative = inhibition",[4],-6.36% (inactive)
same,max response,[4]; [20],-21.1%
same,max response,[4]; [21],-24.8%
same,Potency,[6],inactive
CC(C)N1C(=O)c2ccccc2NS1(=O)=O,Potency,[1],inactive
same,Potency,[2],inactive
same,Potency,[3],inactive
same,"activity change, negative = inhibition",[4],2.96% (inactive)
same,max response,[4]; [20],13.1%
same,max response,[4]; [21],17.2%
same,Potency,[6],inactive
same,max response,[7],55.3%
same,Potency,[8],inactive
same,outcome,[9],inactive
same,outcome,[10],inactive
same,Potency,[11],inactive
same,max response,[12],-4.57%
same,max response,[13],0.0964% (inactive)
same,max response,[14],-0.187% (inactive)
same,outcome,[15],inactive
same,max response,[16],7.65% (inactive)
same,max response,[17],-4.24% (inactive)
same,Potency,[18],inactive
same,max response,[19],-1.76% (inactive)
CC(C)CC(CN)CC(=O)O (centres undefined),Potency,[1],inactive
same,Potency,[2],inactive
same,Potency,[3],inactive
same,"activity change, negative = inhibition",[4],8.71% (inactive)
same,max response,[4]; [20],14.3%
same,max response,[4]; [21],26.2%
same,Potency,[6],inactive
O=C1CCCC2[C@@H]3CCCN4CCC[C@@H](CN12)C34 (some centres undefined),Potency,[1],inactive
same,"activity change, negative = inhibition",[4],4.15% (inactive)
same,max response,[4]; [20],4.45%
same,max response,[4]; [21],7.09%
same,Potency,[6],inactive
CNC(=O)Oc1ccccc1OC(C)C,Potency,[1],inactive
same,Potency,[2],inactive
same,Potency,[3],inactive
same,"activity change, negative = inhibition",[4],5.74% (inactive)
same,max response,[4]; [20],11.3%
same,max response,[4]; [21],18.3%
same,Potency,[6],inactive
same,max response,[7],17.8%
same,Potency,[8],inactive
same,outcome,[9],inactive
same,outcome,[10],inactive
same,Potency,[11],inactive
same,max response,[12],-6.53%
same,max response,[13],-31.5% (inactive)
same,max response,[14],0.062% (inactive)
same,outcome,[15],inactive
same,max response,[16],-4.9% (inactive)
same,max response,[17],-6.22% (inactive)
same,Potency,[18],inactive
same,max response,[19],-0.132% (inactive)
